From PubChem BioAssay (NCI)
Several values for one entry are separate records, joined by “and”; a condition that tells them apart may be missing. Equal entries are not always repeated. This is part of a sample that, as a whole, favours compounds with a hit. Of some 83,000 tested, about 20% had one in any assay.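 Values shown are percent growth following 48 h exposure of cells in 96-well plates to a single concentration of compound; below 10 was considered active.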 Activity calls are given as the source filed them.

What follows are compounds tested on MCF7 breast (assay: NCI-60 one-dose screen, 48 h (100 = growth as untreated, 0 = no growth, -100 = all killed)). Conditions: 10 µM unless noted.

Structure (SMILES) | growth
CC(O)c1cc2c(s1)C(=O)c1c(C(C)O)csc1C2=O (stereo not given) | -78.4% [100 µM] (active) and -81.9% [100 µM] (active)
C[C@]12CC[C@@H]3c4cc(Br)c(O)c(Br)c4CC[C@H]3[C@@H]1CC(Br)C2=O (stereo not given in full) | -71.4% [100 µM] (active) and -70.2% [100 µM] (active)
O=C(O)c1cnccc1-c1cc(=O)[nH]n1-c1ccccc1 | 29.1% [100 µM] (inactive) and 3.22% [100 µM] (active)
Cc1cc(-c2nc3ccccc3s2)ccc1N | 27.4% [100 µM] (inactive) and 5.42% [100 µM] (active)
C=C1C(=O)OC2/C=C(/C)C3(O)OC(C)(CC(OC(=O)C(C)C)C12)CC3OC(C)=O (stereo not given) | -83.4% [100 µM] (active)
Cc1ccc(/C=N/Nc2cc(C)c3ccccc3n2)s1 | -80.7% [100 µM] (active) and -40.2% [100 µM] (active)
CC1(C)CCCC(C)(C2CCC3(C)C2C(O)CC2C4(C)CCC(O)C(C)(C)C4C(O)CC23C)O1 (stereo not given) | -19.1% [100 µM] (active) and -85.7% [100 µM] (active)
Cc1cc2c3c(nc4ccccc42)C(=O)c2cccnc2-c3n1 | -74.8% [100 µM] (active) and -100% [100 µM] (active)
COc1cc(Nc2ccc3c(c2)CCC3)nc(OC)n1 | 22.3% [100 µM] (inactive) and -82.6% [100 µM] (active)
CC(=O)Nc1c(C)cc2c(nc3n2CCC3OC(C)=O)c1[N+](=O)[O-] (stereo not given) | 105% [100 µM] (inactive) and 101% [100 µM] (inactive)
